This note sets out measurements from PubChem BioAssay AID624133 (Broad Institute, 2012).

Among all 1,600 compounds or so, about 1,300 (81%) were called active. No rule for the calls is given here. The set was probably picked from earlier hits. These entries were drawn from the full list. Entries with a potency or affinity are not part of this list.

The test in a line: non-specific 3'UTR reporter inhibition in Clone20-Shn3RL – cell-based, Renilla luciferase, cherry-picked, counter-screen for Shn3 inhibitor project, dose response (AID 624133).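 Also: 0% = neutral control wells and -100% = positive control wells.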 The settings on record: Clone20-Shn3RL cells, Renilla luciferase luminescence, 24 h; at 35 µM (top of the series) unless noted.
Regarding `C=CCn1c(C)cc(C2=NNC(=NCC)SC2)c1C`, the activity change, negative = inhibition was -16.7%.

For the compound `NC(=O)NC(CC(=O)NCCc1ccccn1)c1ccccc1Cl` (stereo unspecified), the activity change, negative = inhibition is -110%. The result for `S=c1[nH]nc(COc2cccc3ccccc23)n1Cc1ccccc1` reads -87.5%; that for `CC(C)(C)C(=O)Nc1ccc(NC(=O)c2ccco2)nc1`, 8.33%; that for `CCOC(=O)C1=C(C)N(CCCC(=O)O)C(=O)NC1c1ccc2ccccc2c1` (stereo unspecified), -30%. In the case of `Cc1ccc(C(=O)N2CCN(C)CC2)cc1S(=O)(=O)N1CCCCCC1` it was 65.3%; in that of `CCN(CC)C(=S)Sc1c(-c2ccccc2)c2cc(Cl)ccc2[nH]c1=O`, 16.7%. The result for `CC(C)(C)C(=O)Nc1cc2nn(-c3ccccc3)nc2cc1Cl` reads 52.1%. Consider `COc1ccc(OC)c(NC(=O)COC(=O)c2c3c(nc4ccccc24)CCCC3)c1`, for which the activity change, negative = inhibition was 40%. The result for `COc1cc(Nc2nc(-c3ccccc3)c3cc(C)ccc3n2)cc(OC)c1OC` reads 16.7%. `Cc1ccc(S(=O)(=O)N2CCC3(CC2)OCCN3S(=O)(=O)c2c(C)cc(C)cc2C)cc1`: the activity change, negative = inhibition was -13.6%. The result for `O=C(CSc1nc2[nH]ncc2c(=O)[nH]1)Nc1ccccc1C(F)(F)F` reads -108%; that for `Cc1csc(=O)n1CCC(=O)N(C)Cc1c(F)cccc1Cl`, 75%. As for `CN(C)c1ncnc2c1C(c1ccccc1)C(C)(C)O2` (stereo unspecified), the activity change, negative = inhibition is -22.2%.

Take `O=C(OCc1ccccc1)N(CCCCN(CCCNCc1ccccc1)C(=O)OCc1ccccc1)CCCNCc1ccccc1`: the activity change, negative = inhibition was 20%. For `COc1ccc(-c2noc(CCCCC(=O)N3CCN(c4cc(C)ccc4C)CC3)n2)cc1`, the activity change, negative = inhibition was -30%. The result for `C=CC[C@H](CC(=O)N(CCO)Cc1ccccc1)C(=O)NC[C@H](OC(=O)[C@@H](CC=C)Cc1ccc(F)cc1)c1ccccc1` reads -75%; that for `CCS(=O)(=O)c1ccc2oc(SCC(=O)N3CCCCC3)nc2c1`, 35%; that for `CSc1nc(N2CCN(Cc3ccc4c(c3)OCO4)CC2)c2ccccc2n1`, -16.7%. In the case of `Cc1ccc(NC(=O)c2oc3ccccc3c2COC(C)C)cc1S(=O)(=O)N1CCOCC1` it was 25%; in that of `O=C(CSc1nc2c(c(=O)n1-c1ccc(Br)cc1)SCC2)NCc1ccco1`, 29.2%. Consider `Cc1ccc(CNC(=O)CSc2c3c(nc4ccc(Cl)cc24)CCCC3)o1`, for which the activity change, negative = inhibition is 106%. The result for `CC(C)c1c(O)c2c(n(-c3ccccc3)c1=O)CCCC2` reads -21.1%; that for `O=C(Nc1cccc(S(=O)(=O)NC2=NCCC2)c1)C1CC(=O)N(c2ccc3c(c2)OCCO3)C1` (stereo unspecified), -66.7%. For `C[C@@H]1CC=C[C@H]2[C@H]1C(=O)N(Cc1ccccc1)[C@H]2c1cccc([N+](=O)[O-])c1`, the activity change, negative = inhibition is 162%. In the case of `COc1cc(NC(=O)c2cc3c(Cl)nc4ccccc4c3s2)cc(OC)c1OC` it was 60%; in that of `O=C(Nc1ccc(Cl)c(Cl)c1)c1cccc(S(=O)(=O)NCc2cccnc2)c1`, -10%; in that of `Cc1ccc(NC(=O)C2CCC(C(C)(C)C)CC2)cc1S(=O)(=O)N1CCOCC1` (stereo unspecified), -100%. In the case of `O=C(NNc1ccccc1)C(=O)NNS(=O)(=O)c1ccc(CCCl)cc1` it was 90%. Consider `CCCc1nc2c(=O)n(C)c(=O)nc-2n(C)n1`, for which the activity change, negative = inhibition is 71.8%.

For the compound `COc1ccc(CNC(=O)C(C)n2ccc3cc(S(=O)(=O)N4CCCCCC4)ccc32)cc1` (stereo unspecified), the activity change, negative = inhibition was 12.2%.
